Our source for the inhibition values is PubChem BioAssay AID720582 (The Scripps Research Institute Molecular Screening Center, 2013).

For orientation: inhibition means the change of the read-out against control, counted positive when it falls.

The structures appear in SMILES notation. The whole screen tested about 370,000 compounds, of which about 2,300 (0.62%) were called active. What follows is part of a selection rich in actives, with near analogues and random picks from the rest. Unmarked numbers belong to inactive results.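 The calls were made as follows: active = inhibition above a per-campaign cutoff equal to the mean of compounds falling between control-based bounds plus 3 SD (cut at about 20% in these data); inactive = the rest.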

The target in the assay is Disintegrin and metalloproteinase domain-containing protein 10 (Homo sapiens) (UniProt O14672). The assay is described as follows: blockers of ADAM10 peptide cleavage – biochemical, QFRET, HTS, primary screen (AID 720582).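 Also: 0% = DMSO wells while the 100% control is not disclosed.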 The conditions noted are these: recombinant ADAM10, EDANS/DABCYL FRET peptide cleavage, 3 h; at 7 µM; hits give high values.
Chain of Disintegrin and metalloproteinase domain-containing protein 10 (Homo sapiens) (O14672 214-748 limits assumed): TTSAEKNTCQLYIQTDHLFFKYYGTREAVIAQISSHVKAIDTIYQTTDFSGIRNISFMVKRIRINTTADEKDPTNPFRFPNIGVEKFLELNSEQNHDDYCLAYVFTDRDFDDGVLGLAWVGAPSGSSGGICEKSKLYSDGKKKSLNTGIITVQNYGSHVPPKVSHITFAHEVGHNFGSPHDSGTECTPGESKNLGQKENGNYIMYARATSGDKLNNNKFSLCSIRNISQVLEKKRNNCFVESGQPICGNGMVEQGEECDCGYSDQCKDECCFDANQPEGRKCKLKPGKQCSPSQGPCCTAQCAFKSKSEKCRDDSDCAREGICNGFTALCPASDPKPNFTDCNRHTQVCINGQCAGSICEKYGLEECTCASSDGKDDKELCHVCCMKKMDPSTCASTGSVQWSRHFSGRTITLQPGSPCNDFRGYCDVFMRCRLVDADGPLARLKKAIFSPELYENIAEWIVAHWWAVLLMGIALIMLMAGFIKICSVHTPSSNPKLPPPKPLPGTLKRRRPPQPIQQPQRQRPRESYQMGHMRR
Turning to `O=C1C2(Cl)C3(Cl)C4(Cl)C(Cl)(Cl)C5(Cl)C3(Cl)C1(Cl)C5(Cl)C24Cl` (stereo not given), the inhibition is 31.6% (active).

`COC(=O)C1=C(c2ccc(F)cc2OCc2ccccc2)C[C@@H]2CC[C@H]1N2C(=O)NCc1ccc(Cl)cc1`: the inhibition is 17.6%.

In the case of `O=C(Cn1c(=O)n(CC2CS2)c2ccccc21)N1CCCCC1` (stereo not given), the inhibition is -0.6%.

In the case of `COC(=O)C1=C(c2ccc(-c3ccccc3)c(F)c2)C[C@@H]2CC[C@H]1N2C(=O)NCc1ccc(F)cc1`, the inhibition is 28.2% (active).

`CN1CCC(N(C)Cc2cccnc2)CC1`: the inhibition was -14.6%.

For the compound `O=C(NCC(c1cccnc1)N1CCN(c2ccccc2)CC1)Oc1ccccc1` (stereo not given), the inhibition is 0.63%.

Take `O=c1[nH]c2ccccc2n1C1CCN(C(c2ccnc3ccccc23)c2nnnn2Cc2ccccc2)CC1` (stereo not given): the inhibition was -0.89%.

In the case of `COC(=O)C1=C(c2cccc(OCc3ccccc3)c2)C[C@@H]2CC[C@H]1N2C(=O)NCc1ccc(Br)cc1`, the inhibition is 19.1%.

As to `Cc1ccccc1CCC[C@@H](CC1CCCCC1)CN(C)C(=O)Oc1ccccc1`, the inhibition is 1.44%.

Take `CO[C@H]([C@H](C)/C=C/N(C)C=O)[C@@H](C)C(=O)CC[C@H](C)[C@H](O)[C@H](C)[C@H]1OC(=O)/C=C/C(C)=C/[C@H](O)[C@H](OC)C[C@@H]2C=CC[C@@H](C[C@H](OC)[C@@]3(CO3)[C@@H](OC)C[C@@H](OC)[C@@H]1C)O2`: the inhibition was 3.02%.

Regarding `CCOP(=O)(OCC)C(O)c1ccc(OC)cc1OC` (stereo not given), the inhibition was 1.75%.

For `COc1ccc(-n2nnnc2C(c2cccc3ccccc23)N2CCC(n3c(=O)[nH]c4ccccc43)CC2)cc1` (stereo not given), the inhibition is 22.7% (active).

Consider `O=c1[nH]c2ccccc2n1C1CCN(C(c2ccccc2)c2nnnn2Cc2ccccc2)CC1` (stereo not given), for which the inhibition was -9.55%.

As to `COP(=O)(Sc1ccccc1)C(Cc1ccccc1)NC(=O)OCc1ccccc1` (stereo not given), the inhibition is 2.57%.

Regarding `Cc1ccc(-c2nc3ccccc3c(=O)n2-c2ccc(Br)cn2)cc1`, the inhibition was 8.84%.
